# From ChEMBL document CHEMBL1961873, “Compounds: GSK PKIS; Assays: Nanosyn kinase panel” (2012)
# Columns and labels:
# [1] = molecular target: T1, Serine/threonine-protein kinase Nek9 (Homo sapiens) (UniProt Q8TD19); settings: at 1 µM;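 further: each value is a mean percent inhibition of NEK9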
# T1 sequence (whole entry): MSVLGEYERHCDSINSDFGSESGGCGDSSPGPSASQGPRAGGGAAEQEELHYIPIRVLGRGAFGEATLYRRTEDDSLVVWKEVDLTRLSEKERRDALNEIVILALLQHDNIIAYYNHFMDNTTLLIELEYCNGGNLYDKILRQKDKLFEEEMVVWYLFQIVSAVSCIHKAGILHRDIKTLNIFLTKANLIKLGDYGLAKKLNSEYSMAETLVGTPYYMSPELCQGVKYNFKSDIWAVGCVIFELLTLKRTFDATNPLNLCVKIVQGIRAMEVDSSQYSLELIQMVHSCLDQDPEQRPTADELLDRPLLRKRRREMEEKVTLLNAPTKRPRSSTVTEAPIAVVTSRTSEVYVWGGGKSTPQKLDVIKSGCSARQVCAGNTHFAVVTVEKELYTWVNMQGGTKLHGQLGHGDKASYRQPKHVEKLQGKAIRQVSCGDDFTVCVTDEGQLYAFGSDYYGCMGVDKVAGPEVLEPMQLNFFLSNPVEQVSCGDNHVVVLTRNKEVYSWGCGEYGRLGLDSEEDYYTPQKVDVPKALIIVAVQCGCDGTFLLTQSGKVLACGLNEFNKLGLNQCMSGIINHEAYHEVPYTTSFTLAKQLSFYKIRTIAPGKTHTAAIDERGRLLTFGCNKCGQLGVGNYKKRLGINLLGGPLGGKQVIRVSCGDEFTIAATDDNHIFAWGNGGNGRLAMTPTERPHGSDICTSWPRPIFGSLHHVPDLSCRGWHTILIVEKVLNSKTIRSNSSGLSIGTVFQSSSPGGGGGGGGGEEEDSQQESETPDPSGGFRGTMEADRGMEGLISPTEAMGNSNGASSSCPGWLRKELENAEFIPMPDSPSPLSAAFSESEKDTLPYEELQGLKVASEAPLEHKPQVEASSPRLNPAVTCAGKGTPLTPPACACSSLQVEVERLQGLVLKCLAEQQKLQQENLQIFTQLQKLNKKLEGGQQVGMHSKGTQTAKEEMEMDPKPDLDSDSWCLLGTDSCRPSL
# [2] = molecular target: Serine/threonine-protein kinase PLK1 (Homo sapiens) (UniProt P53350); settings: at 0.1 µM
# [3] = molecular target: Serine/threonine-protein kinase PLK1 (Homo sapiens) (UniProt P53350); settings: at 1 µM
# [4] = molecular target: T2, Dual specificity protein kinase TTK (Homo sapiens) (UniProt P33981); settings: at 0.1 µM
# T2 sequence (whole entry): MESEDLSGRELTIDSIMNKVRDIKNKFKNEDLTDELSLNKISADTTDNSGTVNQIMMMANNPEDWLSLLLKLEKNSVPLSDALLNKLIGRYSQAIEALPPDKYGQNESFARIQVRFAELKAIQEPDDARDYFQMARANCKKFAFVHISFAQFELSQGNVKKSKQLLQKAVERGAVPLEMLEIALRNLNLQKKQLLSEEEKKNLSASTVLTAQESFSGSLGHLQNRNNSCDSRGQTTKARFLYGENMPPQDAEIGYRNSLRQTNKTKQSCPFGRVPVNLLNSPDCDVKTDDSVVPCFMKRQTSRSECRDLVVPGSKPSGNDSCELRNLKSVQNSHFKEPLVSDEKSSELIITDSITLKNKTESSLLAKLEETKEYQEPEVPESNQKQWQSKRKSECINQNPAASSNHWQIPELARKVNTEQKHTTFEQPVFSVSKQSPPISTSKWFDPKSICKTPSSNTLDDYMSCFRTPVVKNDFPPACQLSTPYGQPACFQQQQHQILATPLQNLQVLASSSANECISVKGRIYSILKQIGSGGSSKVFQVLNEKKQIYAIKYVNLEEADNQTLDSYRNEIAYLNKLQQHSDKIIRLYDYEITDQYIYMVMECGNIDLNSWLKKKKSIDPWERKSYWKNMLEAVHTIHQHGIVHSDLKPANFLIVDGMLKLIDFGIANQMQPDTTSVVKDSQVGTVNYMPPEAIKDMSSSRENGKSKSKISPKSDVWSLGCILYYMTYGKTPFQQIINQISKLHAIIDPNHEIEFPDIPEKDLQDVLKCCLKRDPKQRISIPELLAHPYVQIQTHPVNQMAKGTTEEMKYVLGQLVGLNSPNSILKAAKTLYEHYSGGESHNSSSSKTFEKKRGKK
# [5] = system: T3, Receptor-type tyrosine-protein kinase FLT3 (Homo sapiens), P36888 [D835Y]; settings: at 1 µM
# T3 sequence (whole entry): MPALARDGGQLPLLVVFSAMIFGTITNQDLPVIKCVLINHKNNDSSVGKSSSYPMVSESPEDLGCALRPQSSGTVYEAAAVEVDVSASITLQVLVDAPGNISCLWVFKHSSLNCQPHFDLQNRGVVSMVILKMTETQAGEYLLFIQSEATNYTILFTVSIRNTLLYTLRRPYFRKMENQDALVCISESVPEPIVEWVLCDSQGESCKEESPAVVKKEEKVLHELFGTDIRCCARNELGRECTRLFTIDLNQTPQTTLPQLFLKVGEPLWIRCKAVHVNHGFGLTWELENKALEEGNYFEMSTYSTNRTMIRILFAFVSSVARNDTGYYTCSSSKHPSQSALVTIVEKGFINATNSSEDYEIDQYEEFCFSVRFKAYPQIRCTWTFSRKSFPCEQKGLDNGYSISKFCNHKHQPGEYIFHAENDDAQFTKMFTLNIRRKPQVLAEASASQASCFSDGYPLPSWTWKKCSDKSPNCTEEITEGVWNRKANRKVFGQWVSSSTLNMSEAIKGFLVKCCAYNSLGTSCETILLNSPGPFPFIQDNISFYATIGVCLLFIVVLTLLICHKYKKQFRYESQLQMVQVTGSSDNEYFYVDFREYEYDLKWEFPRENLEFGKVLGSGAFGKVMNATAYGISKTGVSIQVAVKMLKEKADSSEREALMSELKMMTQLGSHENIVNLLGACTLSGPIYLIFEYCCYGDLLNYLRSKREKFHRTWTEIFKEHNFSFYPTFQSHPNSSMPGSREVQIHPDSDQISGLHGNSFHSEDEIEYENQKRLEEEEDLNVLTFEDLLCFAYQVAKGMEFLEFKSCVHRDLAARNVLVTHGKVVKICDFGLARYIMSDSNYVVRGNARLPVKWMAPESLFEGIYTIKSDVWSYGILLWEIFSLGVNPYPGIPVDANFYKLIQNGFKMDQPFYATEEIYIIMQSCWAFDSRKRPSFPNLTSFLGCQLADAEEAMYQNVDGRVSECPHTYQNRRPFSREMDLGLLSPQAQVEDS
# [6] = molecular target: Vascular endothelial growth factor receptor 3 (Homo sapiens) (UniProt P35916); settings: at 0.1 µM
# [7] = molecular target: Vascular endothelial growth factor receptor 3 (Homo sapiens) (UniProt P35916); settings: at 1 µM
# [8] = molecular target: Macrophage colony-stimulating factor 1 receptor (Homo sapiens) (UniProt P07333); settings: at 0.1 µM
# [9] = molecular target: Macrophage colony-stimulating factor 1 receptor (Homo sapiens) (UniProt P07333); settings: at 1 µM
# [10] = molecular target: Tyrosine-protein kinase Fyn (Homo sapiens) (UniProt P06241); settings: at 0.1 µM
# Tyrosine-protein kinase Fyn (Homo sapiens), sequence (P06241 2-537 limits assumed): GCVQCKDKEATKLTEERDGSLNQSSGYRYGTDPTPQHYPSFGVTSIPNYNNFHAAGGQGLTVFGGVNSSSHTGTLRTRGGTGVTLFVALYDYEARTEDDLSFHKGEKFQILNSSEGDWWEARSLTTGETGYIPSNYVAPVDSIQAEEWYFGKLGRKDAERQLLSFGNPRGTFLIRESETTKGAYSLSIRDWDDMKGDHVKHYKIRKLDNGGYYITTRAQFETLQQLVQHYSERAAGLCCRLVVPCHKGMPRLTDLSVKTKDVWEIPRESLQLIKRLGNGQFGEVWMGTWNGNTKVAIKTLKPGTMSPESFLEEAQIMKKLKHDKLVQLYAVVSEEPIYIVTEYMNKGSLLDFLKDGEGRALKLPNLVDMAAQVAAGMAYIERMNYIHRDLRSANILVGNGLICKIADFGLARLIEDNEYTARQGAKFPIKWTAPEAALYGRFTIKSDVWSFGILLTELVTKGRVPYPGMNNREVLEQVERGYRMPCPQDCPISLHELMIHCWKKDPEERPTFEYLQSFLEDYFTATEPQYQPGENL
# Vascular endothelial growth factor receptor 3 (Homo sapiens), sequence (P35916 whole entry): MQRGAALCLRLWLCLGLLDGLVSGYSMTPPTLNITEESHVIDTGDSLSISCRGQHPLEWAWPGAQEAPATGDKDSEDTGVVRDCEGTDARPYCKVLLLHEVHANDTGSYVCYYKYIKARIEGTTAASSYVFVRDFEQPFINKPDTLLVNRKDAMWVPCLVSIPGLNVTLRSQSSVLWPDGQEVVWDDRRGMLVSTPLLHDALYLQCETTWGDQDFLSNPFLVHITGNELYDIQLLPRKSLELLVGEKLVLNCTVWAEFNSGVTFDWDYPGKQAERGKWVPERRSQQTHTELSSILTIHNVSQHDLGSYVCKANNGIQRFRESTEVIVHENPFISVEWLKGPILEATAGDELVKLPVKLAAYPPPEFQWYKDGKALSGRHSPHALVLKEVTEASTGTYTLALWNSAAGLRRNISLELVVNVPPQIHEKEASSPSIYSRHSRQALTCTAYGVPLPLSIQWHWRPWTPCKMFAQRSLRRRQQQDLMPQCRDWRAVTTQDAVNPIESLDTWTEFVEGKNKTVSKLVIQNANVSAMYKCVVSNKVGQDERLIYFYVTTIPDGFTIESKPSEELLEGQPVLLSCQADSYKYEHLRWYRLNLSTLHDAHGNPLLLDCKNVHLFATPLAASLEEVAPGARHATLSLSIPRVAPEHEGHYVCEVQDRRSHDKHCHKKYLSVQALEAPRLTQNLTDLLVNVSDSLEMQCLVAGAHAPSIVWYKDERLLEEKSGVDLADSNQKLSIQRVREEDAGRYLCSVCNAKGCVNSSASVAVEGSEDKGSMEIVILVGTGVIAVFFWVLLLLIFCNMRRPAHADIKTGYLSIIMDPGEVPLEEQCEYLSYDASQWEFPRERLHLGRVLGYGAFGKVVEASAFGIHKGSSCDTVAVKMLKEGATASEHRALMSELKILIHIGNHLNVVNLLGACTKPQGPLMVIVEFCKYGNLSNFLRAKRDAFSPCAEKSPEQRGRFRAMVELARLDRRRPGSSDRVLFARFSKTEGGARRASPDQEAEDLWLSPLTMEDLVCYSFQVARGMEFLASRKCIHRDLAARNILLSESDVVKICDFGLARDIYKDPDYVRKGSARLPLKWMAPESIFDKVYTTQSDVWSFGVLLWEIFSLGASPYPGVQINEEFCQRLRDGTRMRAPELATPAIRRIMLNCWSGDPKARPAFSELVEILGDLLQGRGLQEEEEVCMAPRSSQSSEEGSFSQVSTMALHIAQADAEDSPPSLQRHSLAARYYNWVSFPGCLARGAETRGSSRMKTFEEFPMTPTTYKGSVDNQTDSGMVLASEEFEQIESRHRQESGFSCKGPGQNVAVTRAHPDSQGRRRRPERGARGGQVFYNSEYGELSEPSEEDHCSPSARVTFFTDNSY
# Serine/threonine-protein kinase PLK1 (Homo sapiens), sequence (P53350 whole entry): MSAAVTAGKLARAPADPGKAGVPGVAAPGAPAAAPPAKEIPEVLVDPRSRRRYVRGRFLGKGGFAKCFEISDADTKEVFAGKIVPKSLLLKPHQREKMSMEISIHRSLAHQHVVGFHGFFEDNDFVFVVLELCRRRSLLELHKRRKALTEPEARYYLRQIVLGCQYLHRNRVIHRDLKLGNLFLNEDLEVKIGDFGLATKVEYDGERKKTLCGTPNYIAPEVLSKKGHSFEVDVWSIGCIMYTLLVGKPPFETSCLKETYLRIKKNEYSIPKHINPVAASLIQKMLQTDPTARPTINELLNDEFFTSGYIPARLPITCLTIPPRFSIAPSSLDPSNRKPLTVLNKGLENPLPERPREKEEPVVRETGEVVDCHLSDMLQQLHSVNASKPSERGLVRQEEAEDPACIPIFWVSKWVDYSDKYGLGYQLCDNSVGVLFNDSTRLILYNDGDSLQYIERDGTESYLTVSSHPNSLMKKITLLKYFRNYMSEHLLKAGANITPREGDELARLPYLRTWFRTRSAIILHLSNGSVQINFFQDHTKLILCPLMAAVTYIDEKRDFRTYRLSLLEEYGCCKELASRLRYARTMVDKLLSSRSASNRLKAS
# Macrophage colony-stimulating factor 1 receptor (Homo sapiens), sequence (P07333 whole entry): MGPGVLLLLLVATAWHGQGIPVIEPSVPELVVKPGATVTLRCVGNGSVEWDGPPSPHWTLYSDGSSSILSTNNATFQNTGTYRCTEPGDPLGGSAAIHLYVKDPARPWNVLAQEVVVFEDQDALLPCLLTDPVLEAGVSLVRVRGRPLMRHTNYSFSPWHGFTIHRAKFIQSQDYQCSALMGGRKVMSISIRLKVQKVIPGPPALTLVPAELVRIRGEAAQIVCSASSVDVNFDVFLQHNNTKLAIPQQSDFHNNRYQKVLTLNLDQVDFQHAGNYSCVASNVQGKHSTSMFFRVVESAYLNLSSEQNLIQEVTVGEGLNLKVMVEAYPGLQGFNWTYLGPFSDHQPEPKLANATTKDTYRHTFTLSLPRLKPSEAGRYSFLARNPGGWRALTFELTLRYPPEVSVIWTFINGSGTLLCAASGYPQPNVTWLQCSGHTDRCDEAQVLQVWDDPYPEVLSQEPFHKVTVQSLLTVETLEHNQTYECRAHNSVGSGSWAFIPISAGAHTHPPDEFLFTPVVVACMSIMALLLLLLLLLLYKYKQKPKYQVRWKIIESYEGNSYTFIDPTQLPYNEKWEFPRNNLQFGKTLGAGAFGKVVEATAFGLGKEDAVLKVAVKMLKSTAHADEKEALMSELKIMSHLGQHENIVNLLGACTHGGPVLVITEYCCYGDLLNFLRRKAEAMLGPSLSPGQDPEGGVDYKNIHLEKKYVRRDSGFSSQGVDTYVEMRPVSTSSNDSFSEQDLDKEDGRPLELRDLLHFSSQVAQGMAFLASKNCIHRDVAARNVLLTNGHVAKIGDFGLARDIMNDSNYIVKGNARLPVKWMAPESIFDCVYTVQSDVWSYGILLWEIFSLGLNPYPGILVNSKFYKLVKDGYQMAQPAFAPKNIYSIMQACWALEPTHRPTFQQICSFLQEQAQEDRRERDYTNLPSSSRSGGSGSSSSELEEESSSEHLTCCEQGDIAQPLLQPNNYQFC
Compound,inhibition [1] [%],inhibition [2] [%],inhibition [3] [%],inhibition [4] [%],inhibition [5] [%],inhibition [6] [%],inhibition [7] [%],inhibition [8] [%],inhibition [9] [%],inhibition [10] [%]
COc1cccc(-n2ncc3c(N/N=C/c4ccc(C)cc4)ncnc32)c1,9.51,7.38,14.2,18.3,10.3,3.28,4.5,4.53,12.9,5.39
c1ccc(Nc2ncc(-c3ccccc3)o2)cc1,10.2,5.96,5.42,18.1,9.89,3.79,11.7,3.76,22.9,3.46
CN(C)CCCn1c(-c2nonc2N)nc2cnccc21,12.3,3.73,4.15,8.12,-1.23,15.4,15.3,2.34,1.06,2.62
Nc1nccc(-c2c(-c3ccc(F)cc3)ncn2CCCN2CCOCC2)n1,15.2,2.14,4.49,10.5,-6.25,15.4,17,2.72,1.51,0.86
O=S(=O)(CCOCc1ccc(-c2ccc3ncnc(Nc4ccc(OCc5cccc(F)c5)c(Cl)c4)c3c2)o1)c1ccccc1,0.79,2.52,2.68,6.45,-7.19,5.04,14,-1.86,7.49,2.16
NC(=O)c1sc(-n2cnc3ccccc32)cc1OCc1ccccc1Br,23.5,78.3,95.3,10.6,-5.34,2.98,4.24,-0.73,7.89,3.58
N#Cc1cccc(Nc2nccc(-c3cnn4ncccc34)n2)c1,15.6,3.24,9.23,11.2,53.4,5.06,22.3,34.4,79.4,6.76
CN(C)C(=O)O[C@H]1CN[C@H](C#Cc2cc3ncnc(Nc4ccc(OCc5cccc(F)c5)c(Cl)c4)c3s2)C1,-1.84,2.9,2.92,4.75,4.09,2.38,1.19,10.5,3.36,-0.77
OCc1ccc(-c2nc(-c3ccccn3)c(-c3ccc4c(c3)OCO4)[nH]2)cc1,2.88,3.56,4.3,7.41,-0.9,1.47,-0.57,3.57,4.35,2.25
NS(=O)(=O)c1cccc(-c2cc3ccncc3cc2OCc2ccccc2)c1,5.52,3.05,4.2,7.53,-1.3,15.2,18.5,4.7,5.36,4.1
CCCN1CCCC(c2ccc(Nc3nc(Nc4cc(F)ccc4C(N)=O)c4cc[nH]c4n3)c(OC)c2)C1 (stereo not given),12.8,13.3,48.1,75.9,43.4,-0.55,4.1,34.6,78.6,3.45
Cc1ccc2c(c1)/C(=N/Nc1ccc(S(N)(=O)=O)cc1)C(=O)N2,4.02,0.67,1.12,7.53,10.8,2.09,14.6,2.64,16.7,1.22
COc1cc2ncnc(Nc3ccc(C)c(O)c3)c2cc1OC,11.6,2.93,2.77,9.85,2.41,97.5,107,4.29,6.14,12.8
COc1ccc2ncnc(Nc3ccc(OCc4ccccc4)cc3)c2c1,4.48,2.95,0.42,2.89,8.02,-0.47,0.28,3.05,3.66,2.39
Cc1ccc(C(=O)NC2CC2)cc1-c1ccc2[nH]ncc2c1,-2.78,-2.55,-0.76,-7.32,3.33,-0.16,1.13,-5.43,4.56,-0.87
NS(=O)(=O)c1ccc(-c2cc3ccncc3cc2OCc2ccccc2)cc1,7.84,2.8,1.7,9.2,1.86,-1.68,1.58,-0.56,1.76,1.04
O=C1Nc2ccccc2/C1=C/Nc1ccc2[nH]c(=O)[nH]c2c1,15.6,5.67,3.82,15.4,65.9,4.3,26.6,11.9,48.2,4.36
